Test results published in article PMC7862700, “An all-to-all approach to the identification of sequence-specific readers for epigenetic DNA modifications on cytosine”.

Assays:
Test in all cases: DAPPL (digital affinity profiling via proximity ligation, sequencing); 10 mM Tris-HCl pH 7.5, 50 mM NaCl, 1 mM DTT, 4% glycerol, room temperature, 30 min; GST-TFs on glutathione beads, 16-mer random dsDNA library, 0.1% formaldehyde crosslink after washing; high values mean tight binding
FEV = biological target: T1, FEV (Homo sapiens, UniProt Q99581 1-238); conditions: protein: recombinant; tags: N-terminal GST; dsDNA, one strand shown
T1 sequence: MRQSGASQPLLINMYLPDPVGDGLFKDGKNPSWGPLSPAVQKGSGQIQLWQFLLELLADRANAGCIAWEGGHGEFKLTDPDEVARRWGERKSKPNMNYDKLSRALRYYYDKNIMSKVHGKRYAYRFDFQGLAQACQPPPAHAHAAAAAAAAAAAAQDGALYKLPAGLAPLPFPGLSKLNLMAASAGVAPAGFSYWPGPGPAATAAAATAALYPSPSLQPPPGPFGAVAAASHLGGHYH
In short: (§1)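 The binding signal reported is, for every hexamer, its read frequency for a factor over its read frequency for the tag-only sample. Reads came from pools of yeast-expressed, GST-fused human transcription factors on glutathione beads, barcoded with DNA and mixed with that sample, which were incubated with 200 nmole of a random double-stranded 16-mer DNA library in Tris/NaCl/DTT/glycerol buffer at room temperature for 30 min. After washing, the pools were crosslinked with 0.1% formaldehyde, proximity-ligated with BsaI/T4 ligase for 1 h at 37 °C, PCR-amplified and sequenced on an Illumina NextSeq500.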

ETV5 = ETV5 (Homo sapiens, UniProt P41161 1-510); conditions: protein: recombinant; tags: N-terminal GST; dsDNA, one strand shown
Chain of ETV5 (P41161 whole entry): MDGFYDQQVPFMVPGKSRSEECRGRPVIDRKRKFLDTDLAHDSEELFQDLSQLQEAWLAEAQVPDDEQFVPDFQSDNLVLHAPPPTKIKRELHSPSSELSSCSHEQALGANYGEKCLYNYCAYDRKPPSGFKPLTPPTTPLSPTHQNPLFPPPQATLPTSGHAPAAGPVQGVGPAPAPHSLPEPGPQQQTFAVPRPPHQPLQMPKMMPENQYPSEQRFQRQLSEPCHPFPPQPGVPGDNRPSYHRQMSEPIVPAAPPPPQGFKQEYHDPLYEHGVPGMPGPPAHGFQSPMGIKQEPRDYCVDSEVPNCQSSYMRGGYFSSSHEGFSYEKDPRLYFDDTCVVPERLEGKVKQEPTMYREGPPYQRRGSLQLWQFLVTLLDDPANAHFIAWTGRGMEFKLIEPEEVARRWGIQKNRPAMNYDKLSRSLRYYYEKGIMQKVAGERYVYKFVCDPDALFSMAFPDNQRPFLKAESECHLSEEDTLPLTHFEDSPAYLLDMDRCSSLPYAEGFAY
In short: as §1

HSF1 = HSF1 (Homo sapiens, UniProt Q00613 1-529); conditions: protein: recombinant; tags: N-terminal GST; chain copies: 3; dsDNA, one strand shown
Chain of HSF1 (Q00613 whole entry): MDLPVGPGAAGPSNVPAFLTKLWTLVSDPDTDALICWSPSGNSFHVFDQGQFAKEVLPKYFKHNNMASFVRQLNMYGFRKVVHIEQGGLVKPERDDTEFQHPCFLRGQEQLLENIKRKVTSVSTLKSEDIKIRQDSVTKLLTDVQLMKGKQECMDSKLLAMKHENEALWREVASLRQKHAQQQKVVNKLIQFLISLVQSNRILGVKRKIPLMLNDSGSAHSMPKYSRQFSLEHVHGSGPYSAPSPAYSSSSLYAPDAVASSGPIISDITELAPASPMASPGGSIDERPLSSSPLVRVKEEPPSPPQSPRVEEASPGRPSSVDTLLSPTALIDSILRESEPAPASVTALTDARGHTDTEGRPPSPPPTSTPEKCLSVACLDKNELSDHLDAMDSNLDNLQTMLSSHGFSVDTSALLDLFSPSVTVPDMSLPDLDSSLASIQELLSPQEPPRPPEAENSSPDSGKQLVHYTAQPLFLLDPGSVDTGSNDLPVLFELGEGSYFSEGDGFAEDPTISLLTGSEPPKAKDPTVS
In short: as §1

SPIC = biological target: T2, SPIC (Homo sapiens, UniProt Q8N5J4 1-248); conditions: protein: recombinant; tags: N-terminal GST; dsDNA, one strand shown
T2 sequence: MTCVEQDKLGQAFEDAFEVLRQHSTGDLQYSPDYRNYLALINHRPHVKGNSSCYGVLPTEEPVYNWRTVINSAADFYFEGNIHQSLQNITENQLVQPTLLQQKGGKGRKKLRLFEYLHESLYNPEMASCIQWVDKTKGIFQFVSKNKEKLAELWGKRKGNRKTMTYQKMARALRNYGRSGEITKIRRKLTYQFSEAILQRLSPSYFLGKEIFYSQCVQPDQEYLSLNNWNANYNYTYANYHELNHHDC
In short: as §1

ELF4 = ELF4 (Homo sapiens, UniProt Q99607 1-663); conditions: protein: recombinant; tags: N-terminal GST; dsDNA, one strand shown
Chain of ELF4 (Q99607 whole entry): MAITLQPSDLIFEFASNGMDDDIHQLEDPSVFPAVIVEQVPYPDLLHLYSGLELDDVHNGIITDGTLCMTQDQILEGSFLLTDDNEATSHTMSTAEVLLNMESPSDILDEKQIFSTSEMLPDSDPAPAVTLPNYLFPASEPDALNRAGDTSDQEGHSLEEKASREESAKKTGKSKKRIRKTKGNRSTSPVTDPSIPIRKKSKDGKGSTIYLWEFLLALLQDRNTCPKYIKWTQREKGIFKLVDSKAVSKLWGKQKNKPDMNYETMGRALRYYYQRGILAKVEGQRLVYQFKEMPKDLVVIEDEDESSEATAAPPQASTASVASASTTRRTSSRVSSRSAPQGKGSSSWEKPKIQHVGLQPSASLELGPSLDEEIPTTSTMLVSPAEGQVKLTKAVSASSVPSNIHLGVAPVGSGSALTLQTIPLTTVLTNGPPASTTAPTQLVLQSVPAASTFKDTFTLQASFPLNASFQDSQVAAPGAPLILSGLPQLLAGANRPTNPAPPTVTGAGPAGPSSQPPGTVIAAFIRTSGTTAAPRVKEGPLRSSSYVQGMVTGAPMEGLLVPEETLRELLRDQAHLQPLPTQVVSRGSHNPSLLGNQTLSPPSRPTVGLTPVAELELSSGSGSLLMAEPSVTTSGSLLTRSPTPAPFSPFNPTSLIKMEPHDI
In short: as §1

ELK4 = biological target: T3, ELK4 (Homo sapiens, UniProt P28324-2 1-405); conditions: protein: recombinant; tags: N-terminal GST; dsDNA, one strand shown
T3 sequence: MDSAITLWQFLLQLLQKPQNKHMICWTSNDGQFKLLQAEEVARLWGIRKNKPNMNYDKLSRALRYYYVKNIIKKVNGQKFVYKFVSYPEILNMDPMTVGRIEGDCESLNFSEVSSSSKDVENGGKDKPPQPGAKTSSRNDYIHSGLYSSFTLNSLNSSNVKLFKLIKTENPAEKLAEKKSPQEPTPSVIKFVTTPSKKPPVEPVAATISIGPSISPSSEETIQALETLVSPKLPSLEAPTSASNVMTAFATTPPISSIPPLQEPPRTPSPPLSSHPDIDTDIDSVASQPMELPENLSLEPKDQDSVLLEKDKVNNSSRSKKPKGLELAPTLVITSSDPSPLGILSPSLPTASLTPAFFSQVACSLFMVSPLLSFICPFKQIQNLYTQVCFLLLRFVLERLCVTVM
In short: as §1

ETV2 = biological target: T4, ETV2 (Homo sapiens, UniProt O00321 1-342); conditions: protein: recombinant; tags: N-terminal GST; dsDNA, one strand shown
T4 sequence: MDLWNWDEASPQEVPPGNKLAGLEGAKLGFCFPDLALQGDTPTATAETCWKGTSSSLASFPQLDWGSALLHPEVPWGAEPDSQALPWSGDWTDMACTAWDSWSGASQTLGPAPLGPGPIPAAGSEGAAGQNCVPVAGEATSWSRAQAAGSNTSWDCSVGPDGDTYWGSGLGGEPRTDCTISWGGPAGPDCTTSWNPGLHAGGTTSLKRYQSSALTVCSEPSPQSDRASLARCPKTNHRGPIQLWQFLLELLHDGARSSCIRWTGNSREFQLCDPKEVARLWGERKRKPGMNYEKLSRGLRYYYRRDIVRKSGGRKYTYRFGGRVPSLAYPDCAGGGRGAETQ
In short: as §1

ELF3 = biological target: T5, ELF3 (Homo sapiens, UniProt P78545 1-371); conditions: protein: recombinant; tags: N-terminal GST; dsDNA, one strand shown
T5 sequence: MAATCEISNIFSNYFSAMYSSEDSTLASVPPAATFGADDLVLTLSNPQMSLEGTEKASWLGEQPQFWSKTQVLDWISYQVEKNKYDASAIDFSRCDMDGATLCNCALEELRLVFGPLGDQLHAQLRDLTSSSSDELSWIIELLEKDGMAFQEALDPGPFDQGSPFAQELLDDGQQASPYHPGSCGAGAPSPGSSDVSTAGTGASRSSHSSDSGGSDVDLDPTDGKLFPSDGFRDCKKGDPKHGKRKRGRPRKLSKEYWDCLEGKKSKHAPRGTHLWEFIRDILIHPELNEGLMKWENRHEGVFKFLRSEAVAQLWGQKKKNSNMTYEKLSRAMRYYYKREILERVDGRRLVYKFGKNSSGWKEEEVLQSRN
In short: as §1

CRX = CRX (Homo sapiens, UniProt O43186 1-299); conditions: protein: recombinant; tags: N-terminal GST; dsDNA, one strand shown
Chain of CRX (O43186 whole entry): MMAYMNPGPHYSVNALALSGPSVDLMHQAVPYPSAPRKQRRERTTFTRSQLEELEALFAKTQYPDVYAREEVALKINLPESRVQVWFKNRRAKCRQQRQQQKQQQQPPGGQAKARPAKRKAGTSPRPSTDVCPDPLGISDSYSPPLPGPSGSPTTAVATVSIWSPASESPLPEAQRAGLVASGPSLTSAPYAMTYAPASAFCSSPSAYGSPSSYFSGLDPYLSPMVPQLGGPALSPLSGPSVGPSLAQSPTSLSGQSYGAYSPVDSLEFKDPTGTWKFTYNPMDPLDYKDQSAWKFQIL
In short: as §1

ETV1 = ETV1 (Homo sapiens, UniProt P50549 1-477); conditions: protein: recombinant; tags: N-terminal GST; dsDNA, one strand shown
Chain of ETV1 (P50549 whole entry): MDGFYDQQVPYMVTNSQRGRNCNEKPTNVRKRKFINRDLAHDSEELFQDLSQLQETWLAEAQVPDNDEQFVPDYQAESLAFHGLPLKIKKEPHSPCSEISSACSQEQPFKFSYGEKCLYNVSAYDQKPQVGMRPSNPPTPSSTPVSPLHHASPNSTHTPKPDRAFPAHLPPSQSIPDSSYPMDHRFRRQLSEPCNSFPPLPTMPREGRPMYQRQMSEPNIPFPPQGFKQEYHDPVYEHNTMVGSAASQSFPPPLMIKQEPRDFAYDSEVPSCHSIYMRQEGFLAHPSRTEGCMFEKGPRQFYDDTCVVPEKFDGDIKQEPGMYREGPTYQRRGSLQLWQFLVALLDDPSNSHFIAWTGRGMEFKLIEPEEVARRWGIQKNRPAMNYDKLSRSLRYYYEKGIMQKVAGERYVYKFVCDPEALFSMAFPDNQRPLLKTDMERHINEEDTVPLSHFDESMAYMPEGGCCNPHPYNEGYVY
In short: as §1

ERF = biological target: T6, ERF (Homo sapiens, UniProt P50548 1-548); conditions: protein: recombinant; tags: N-terminal GST; dsDNA, one strand shown
T6 sequence: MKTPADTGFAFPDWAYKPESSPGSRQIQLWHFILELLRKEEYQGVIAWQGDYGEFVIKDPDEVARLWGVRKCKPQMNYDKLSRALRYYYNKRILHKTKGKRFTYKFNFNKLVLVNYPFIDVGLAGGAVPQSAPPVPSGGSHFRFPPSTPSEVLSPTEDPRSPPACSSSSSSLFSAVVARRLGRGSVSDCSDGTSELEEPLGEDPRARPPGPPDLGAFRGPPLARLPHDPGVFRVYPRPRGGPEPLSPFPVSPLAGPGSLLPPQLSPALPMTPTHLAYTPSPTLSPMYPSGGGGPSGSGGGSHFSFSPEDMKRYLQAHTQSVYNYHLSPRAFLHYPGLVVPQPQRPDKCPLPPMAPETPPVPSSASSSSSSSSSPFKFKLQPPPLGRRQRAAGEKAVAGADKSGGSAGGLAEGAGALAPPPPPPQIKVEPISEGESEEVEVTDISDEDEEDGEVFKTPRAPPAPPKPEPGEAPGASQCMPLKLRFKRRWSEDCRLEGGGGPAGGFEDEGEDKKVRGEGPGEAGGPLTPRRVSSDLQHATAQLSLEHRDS
In short: as §1

ETV3L = biological target: T7, ETV3L (Homo sapiens, UniProt Q6ZN32 1-361); conditions: protein: recombinant; tags: N-terminal GST; dsDNA, one strand shown
T7 sequence: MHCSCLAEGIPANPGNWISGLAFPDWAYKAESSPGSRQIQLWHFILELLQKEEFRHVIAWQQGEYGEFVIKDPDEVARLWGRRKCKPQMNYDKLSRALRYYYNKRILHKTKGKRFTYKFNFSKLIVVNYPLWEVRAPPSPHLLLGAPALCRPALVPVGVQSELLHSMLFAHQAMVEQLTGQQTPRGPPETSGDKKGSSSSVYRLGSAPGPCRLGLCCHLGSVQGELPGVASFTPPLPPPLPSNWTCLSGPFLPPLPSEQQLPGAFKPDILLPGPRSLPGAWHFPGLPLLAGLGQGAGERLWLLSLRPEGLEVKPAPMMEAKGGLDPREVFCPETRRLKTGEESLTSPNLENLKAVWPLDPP
In short: as §1

ETS2 = biological target: T8, ETS2 (Homo sapiens, UniProt P15036 1-469); conditions: protein: recombinant; tags: N-terminal GST; dsDNA, one strand shown
T8 sequence: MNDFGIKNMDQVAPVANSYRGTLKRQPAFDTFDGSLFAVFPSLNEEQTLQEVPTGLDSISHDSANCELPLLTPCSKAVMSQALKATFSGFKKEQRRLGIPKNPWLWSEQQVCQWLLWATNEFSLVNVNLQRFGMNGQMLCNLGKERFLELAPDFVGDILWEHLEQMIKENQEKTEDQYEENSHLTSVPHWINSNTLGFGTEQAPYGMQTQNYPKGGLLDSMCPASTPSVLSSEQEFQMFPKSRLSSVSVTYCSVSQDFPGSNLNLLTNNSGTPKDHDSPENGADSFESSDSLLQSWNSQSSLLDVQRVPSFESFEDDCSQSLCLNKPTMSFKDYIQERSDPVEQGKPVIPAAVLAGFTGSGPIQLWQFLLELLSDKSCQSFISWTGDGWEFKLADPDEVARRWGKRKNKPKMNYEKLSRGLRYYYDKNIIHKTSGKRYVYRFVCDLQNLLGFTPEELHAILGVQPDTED
In short: as §1

SPDEF = biological target: T9, SPDEF (Homo sapiens, UniProt O95238 1-335); conditions: protein: recombinant; tags: N-terminal GST; dsDNA, one strand shown
T9 sequence: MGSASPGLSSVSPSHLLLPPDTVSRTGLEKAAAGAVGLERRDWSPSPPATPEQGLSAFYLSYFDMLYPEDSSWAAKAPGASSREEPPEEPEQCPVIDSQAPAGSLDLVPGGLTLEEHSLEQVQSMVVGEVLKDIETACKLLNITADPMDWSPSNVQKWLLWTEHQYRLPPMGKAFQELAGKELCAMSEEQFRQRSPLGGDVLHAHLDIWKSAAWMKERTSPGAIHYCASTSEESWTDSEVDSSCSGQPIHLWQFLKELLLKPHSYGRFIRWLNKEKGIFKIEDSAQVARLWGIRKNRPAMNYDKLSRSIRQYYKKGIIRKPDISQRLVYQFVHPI
In short: as §1

ETV7 = biological target: T10, ETV7 (Homo sapiens, UniProt Q9Y603 1-341); conditions: protein: recombinant; tags: N-terminal GST; dsDNA, one strand shown
T10 sequence: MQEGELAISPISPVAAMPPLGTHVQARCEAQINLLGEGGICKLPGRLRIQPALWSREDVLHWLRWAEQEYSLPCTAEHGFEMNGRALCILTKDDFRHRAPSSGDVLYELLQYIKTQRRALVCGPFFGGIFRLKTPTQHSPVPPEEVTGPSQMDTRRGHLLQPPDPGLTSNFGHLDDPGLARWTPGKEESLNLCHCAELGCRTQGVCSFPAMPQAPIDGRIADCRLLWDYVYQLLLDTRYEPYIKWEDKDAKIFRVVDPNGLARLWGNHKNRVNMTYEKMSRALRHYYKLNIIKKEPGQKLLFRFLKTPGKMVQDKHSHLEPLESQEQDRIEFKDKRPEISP
In short: as §1

ELF5 = biological target: T11, ELF5 (Homo sapiens, UniProt Q9UKW6-2 1-255); conditions: protein: recombinant; tags: N-terminal GST; dsDNA, one strand shown
T11 sequence: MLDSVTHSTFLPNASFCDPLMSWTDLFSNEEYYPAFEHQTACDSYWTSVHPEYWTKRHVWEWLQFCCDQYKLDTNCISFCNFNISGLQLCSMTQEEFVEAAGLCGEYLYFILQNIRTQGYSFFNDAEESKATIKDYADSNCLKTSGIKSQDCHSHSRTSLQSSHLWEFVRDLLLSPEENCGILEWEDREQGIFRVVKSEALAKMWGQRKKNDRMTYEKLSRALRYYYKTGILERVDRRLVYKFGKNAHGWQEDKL
In short: as §1

ETV3 = biological target: T12, ETV3 (Homo sapiens, UniProt P41162-2 1-143); conditions: protein: recombinant; tags: N-terminal GST; dsDNA, one strand shown
T12 sequence: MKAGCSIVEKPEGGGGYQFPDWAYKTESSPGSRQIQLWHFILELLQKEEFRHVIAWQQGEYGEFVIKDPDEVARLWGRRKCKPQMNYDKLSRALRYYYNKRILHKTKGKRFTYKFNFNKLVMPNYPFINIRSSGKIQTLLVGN
In short: as §1

ETV6 = ETV6 (Homo sapiens, UniProt P41212 1-452); conditions: protein: recombinant; tags: N-terminal GST; dsDNA, one strand shown
Chain of ETV6 (P41212 whole entry): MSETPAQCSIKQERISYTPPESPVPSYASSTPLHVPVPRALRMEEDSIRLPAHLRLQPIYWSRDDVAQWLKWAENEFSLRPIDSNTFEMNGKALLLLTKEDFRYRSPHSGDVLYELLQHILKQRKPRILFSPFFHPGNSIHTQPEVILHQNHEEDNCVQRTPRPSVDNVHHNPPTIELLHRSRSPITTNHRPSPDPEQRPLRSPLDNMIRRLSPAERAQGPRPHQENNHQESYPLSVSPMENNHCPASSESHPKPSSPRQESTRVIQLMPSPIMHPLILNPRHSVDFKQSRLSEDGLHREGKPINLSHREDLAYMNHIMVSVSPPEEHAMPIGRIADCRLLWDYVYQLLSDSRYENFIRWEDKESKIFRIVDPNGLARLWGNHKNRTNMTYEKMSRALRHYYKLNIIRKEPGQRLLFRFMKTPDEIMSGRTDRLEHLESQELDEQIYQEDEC
In short: as §1

Question: Which results are given for GATCTC?
Answer: binding signal (FEV): 1.2 fold enrichment (6-mer frequency, TF over GST control); binding signal (ETV5): 1.27 fold enrichment (6-mer frequency, TF over GST control); binding signal (HSF1): 1.42 fold enrichment (6-mer frequency, TF over GST control); binding signal (SPIC): 1.26 fold enrichment (6-mer frequency, TF over GST control); binding signal (ELF4): 1.3 fold enrichment (6-mer frequency, TF over GST control); binding signal (ELK4): 1.22 fold enrichment (6-mer frequency, TF over GST control); binding signal (ETV2): 1.3 fold enrichment (6-mer frequency, TF over GST control); binding signal (ELF3): 1.23 fold enrichment (6-mer frequency, TF over GST control); binding signal (CRX): 1.46 fold enrichment (6-mer frequency, TF over GST control); binding signal (ETV1): 1.35 fold enrichment (6-mer frequency, TF over GST control); binding signal (ERF): 1.22 fold enrichment (6-mer frequency, TF over GST control); binding signal (ETV3L): 1.25 fold enrichment (6-mer frequency, TF over GST control); binding signal (ETS2): 1.31 fold enrichment (6-mer frequency, TF over GST control); binding signal (SPDEF): 1.42 fold enrichment (6-mer frequency, TF over GST control); binding signal (ETV7): 1.29 fold enrichment (6-mer frequency, TF over GST control); binding signal (ELF5): 1.21 fold enrichment (6-mer frequency, TF over GST control); binding signal (ETV3): 1.29 fold enrichment (6-mer frequency, TF over GST control); binding signal (ETV6): 1.15 fold enrichment (6-mer frequency, TF over GST control)
